{"source": "PubChem BioAssay AID431", "about": "(Sanford-Burnham Center for Chemical Genomics, 2006)", "note": "Screen size: about 63,000 compounds; about 1,100 (1.7%) were called active. The entries come from a sample that favours actives as a whole. Results with a measured potency or affinity are listed apart. Values without a mark were called inactive.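 The calls were made as follows: active = compounds whose percent cytotoxicity in the single-dose primary screen, scaled between solvent and toxic-drug controls, exceeds 50; inactive = the rest.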", "data": [{"test": "cytotoxicity in KRAS-transformed pancreatic duct cells, primary screen, cell-based, fluorescence, HTS (AID 431);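 also: 0% = DMSO solvent wells and 100% = doxorubicin-treated wells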", "details": "HPDE-C7K KRASV12 cells, Alamar Blue viability, 48 h; at 10 µM; stronger effect = higher value", "values": [{"smiles": "N#Cc1ccc(-c2ccco2)nc1SCC(=O)c1ccc(Cl)cc1", "cytotoxicity": "19.1%"}, {"smiles": "N#CC(C#N)=c1ccc2c(c1)N1C3=C(CCCC3)CC3CCCCC31N=2", "note": "(stereo not drawn)", "cytotoxicity": "71.7% (active)"}, {"smiles": "O=C(Nc1cccc(Cl)c1)c1ccc2c(=O)n3c(nc2c1)CCCCC3", "cytotoxicity": "53.7% (active)"}, {"smiles": "Cn1c(=O)c2c(SCc3cccnc3)nc(C3CC3)nc2n(C)c1=O", "cytotoxicity": "-15.9%"}, {"smiles": "COc1ccc(-c2cc(C(F)(F)F)nc(SCCC(=O)NCc3ccco3)n2)cc1", "cytotoxicity": "-8.8%"}, {"smiles": "Cc1nc(NCCCN2CCOCC2)c2oc3ccccc3c2n1", "cytotoxicity": "6.7%"}, {"smiles": "COc1ccc(-n2cnnc2SCC(=O)N(C)C2CCS(=O)(=O)C2)cc1", "note": "(stereo not drawn)", "cytotoxicity": "3.5%"}, {"smiles": "CC(C)Sc1ncnc2c1oc1ccccc12", "cytotoxicity": "-7.4%"}, {"smiles": "CC(C)(C)C(=O)Cn1c(NCCCO)nc2ccccc21", "cytotoxicity": "-18.5%"}, {"smiles": "Cc1ccc(S(=O)(=O)c2c(C)nn(C(C)(C)C)c2OC(=O)c2cccs2)cc1", "cytotoxicity": "5%"}, {"smiles": "CC(C)(C)NS(=O)(=O)c1ccc2nc(NC(=O)Cc3cccs3)sc2c1", "cytotoxicity": "73.1% (active)"}, {"smiles": "Cc1cc(C(=O)CN2C(=O)NC(c3ccccc3)(c3ccccc3)C2=O)c(C)n1Cc1ccco1", "cytotoxicity": "3.5%"}, {"smiles": "Cc1cc2nc(C(F)(F)F)[nH]c(=O)n2n1", "cytotoxicity": "2.8%"}, {"smiles": "CC(=O)c1ccccc1OCCCN1CCCCC1", "cytotoxicity": "1.2%"}, {"smiles": "CCN(CC)C(=O)CSC1=C(C#N)C(c2ccco2)C(C(=O)OCCOC)=C(C)N1", "note": "(stereo not drawn)", "cytotoxicity": "-15.8%"}, {"smiles": "CC(Oc1ccc(Cl)cc1Cl)c1nc(-c2ccccn2)no1", "note": "(stereo not drawn)", "cytotoxicity": "23.6%"}, {"smiles": "COc1cc(NC(=O)Nc2ccccc2)c(OC)cc1NC(=O)CN1CCCCC1", "cytotoxicity": "-3.3%"}, {"smiles": "CC1(C)CC(=O)C2=C(C1)NC(SCC(=O)Nc1ccccc1)=C(C#N)C2c1ccco1", "note": "(stereo not drawn)", "cytotoxicity": "-6.1%"}, {"smiles": "O=C(Cc1cccs1)N1CCCC(c2nc3c(nnn3Cc3ccc(F)cc3)c(=O)[nH]2)C1", "note": "(stereo not drawn)", "cytotoxicity": "8.4%"}, {"smiles": "CCn1ncc(C2=NOC(C(=O)NCc3ccc(Cl)cc3)C2)c1C", "note": "(stereo not drawn)", "cytotoxicity": "59.3% (active)"}, {"smiles": "O=c1oc(-c2cccs2)nc2sc3c(c12)CCCCC3", "cytotoxicity": "43.5%"}, {"smiles": "Cc1c(-c2ccccc2)c(P(=O)(N2CCOCC2)N2CCOCC2)c2ccccn12", "cytotoxicity": "-4.4%"}, {"smiles": "Fc1cccc(Cl)c1Cn1nnc(-c2ccc3c(c2)OCO3)n1", "cytotoxicity": "-3.6%"}, {"smiles": "CCOc1ccc(Nc2c3c(nc4ncnn24)CC(C)CC3)cc1", "note": "(stereo not drawn)", "cytotoxicity": "4.3%"}, {"smiles": "COc1ccccc1CNC(=O)c1ccc(CNc2c(N3CCCC3)c(=O)c2=O)cc1", "cytotoxicity": "4.2%"}, {"smiles": "CCCn1c(SCC(=O)c2cc(OC)ccc2OC)nc2c1c(=O)n(C)c(=O)n2C", "cytotoxicity": "8.2%"}, {"smiles": "Cn1c(SCC(=O)c2ccc3c(c2)OCO3)nnc1-c1ccccn1", "cytotoxicity": "3.1%"}, {"smiles": "CCOc1cc(C(=O)N2CCOCC2)ccc1OCc1ccccc1", "cytotoxicity": "-7.3%"}, {"smiles": "O=C(NCC1CCCO1)c1cc2n(n1)C(C(F)(F)F)CC(c1ccc(Br)cc1)N2", "note": "(stereo not drawn)", "cytotoxicity": "6.4%"}, {"smiles": "c1ccc(Cn2nnnc2CN2CCCC2)cc1", "cytotoxicity": "-11%"}, {"smiles": "O=C(CSc1nc2sc3c(c2c(=O)n1-c1ccccc1)CCCC3)NCc1ccco1", "cytotoxicity": "71.9% (active)"}, {"smiles": "CCOc1ccc(Cl)cc1S(=O)(=O)n1nnc2ccccc21", "cytotoxicity": "4.6%"}, {"smiles": "COc1ccc(N=c2oc3cc(O)ccc3cc2C(=O)NCC2CCCO2)cc1", "note": "(stereo not drawn)", "cytotoxicity": "-0.1%"}, {"smiles": "Cc1cc(NCCN2CCOCC2)n2ncc(-c3ccc(Cl)cc3)c2n1", "cytotoxicity": "17%"}, {"smiles": "CCn1c2ccccc2c2cc(N)ccc21", "cytotoxicity": "22.9%"}, {"smiles": "COc1ccc(CNC(=O)CSc2nc3nc(C)cc(C)n3n2)cc1", "cytotoxicity": "1.6%"}, {"smiles": "Cc1cc(C(=O)CSc2nnc(NCc3ccccc3)s2)c(C)n1C", "cytotoxicity": "65.2% (active)"}, {"smiles": "Cc1ccc2c(c1)c1ncnc(N3CCOCC3)c1n2C", "cytotoxicity": "-7.1%"}, {"smiles": "c1ccc(CN2CCN(c3ncnc4nc[nH]c34)CC2)cc1", "cytotoxicity": "-3.8%"}, {"smiles": "COc1ccc(-c2coc3c(CN4CCCCC4)c(O)c(CN4CCCCC4)c(O)c3c2=O)cc1", "cytotoxicity": "54.7% (active)"}, {"smiles": "O=S(=O)(O)c1nc2ccccc2n1CCOc1ccccc1", "cytotoxicity": "5.6%"}, {"smiles": "COc1ccc(N2C(=O)CC(Sc3nccc(C)n3)C2=O)cc1", "note": "(stereo not drawn)", "cytotoxicity": "9.4%"}, {"smiles": "O=S(=O)(NCCc1ccccn1)c1ccc(F)c(F)c1", "cytotoxicity": "-21.4%"}, {"smiles": "COc1ccc(NS(=O)(=O)c2ccc(Oc3ncccn3)cc2)cc1", "cytotoxicity": "18.2%"}, {"smiles": "CCCC(=O)NC(c1ccco1)c1cc(Cl)c2cccnc2c1O", "note": "(stereo not drawn)", "cytotoxicity": "59.2% (active)"}, {"smiles": "CC(C)Cc1nc(N2CCCCC2)c(C#N)c2c1CCC2", "cytotoxicity": "16.1%"}, {"smiles": "COc1ccc(NC(=O)N2CCCC(c3nc(-c4ccc(C(C)C)cc4)no3)C2)cc1", "note": "(stereo not drawn)", "cytotoxicity": "65.6% (active)"}, {"smiles": "N#CCc1nc(CSc2nc3ccccc3o2)cs1", "cytotoxicity": "-5.5%"}, {"smiles": "Cc1csc(NC(=O)CSc2ncnc3c2cnn3-c2ccccc2Cl)n1", "cytotoxicity": "31.8%"}, {"smiles": "Cc1cccc(OCCCc2c(C)n[nH]c2C)c1", "cytotoxicity": "12.8%"}, {"smiles": "COc1cc2c(O)c3c(c(-c4ccc5c(c4)OCO5)c2cc1OC)C(=O)OC3", "cytotoxicity": "99.9% (active)"}, {"smiles": "Cc1[nH]nc2c1C(c1ccc(F)cc1)C(C#N)=C(N)O2", "note": "(stereo not drawn)", "cytotoxicity": "-10.6%"}, {"smiles": "Cn1c(=O)oc2cc(S(=O)(=O)NCCc3ccccc3)ccc21", "cytotoxicity": "-10.4%"}, {"smiles": "Cc1ccc(S(=O)(=O)NC2CCOC(C)(C)C2)cc1", "note": "(stereo not drawn)", "cytotoxicity": "-15.4%"}, {"smiles": "CN(C)S(=O)(=O)c1ccc2c(c1)c(=O)c(C(=O)N1CCN(c3ccccn3)CC1)cn2C", "cytotoxicity": "5%"}, {"smiles": "Cc1ccc(NC(=O)CC2SCCNC2=O)cc1Cl", "note": "(stereo not drawn)", "cytotoxicity": "-0.4%"}, {"smiles": "COc1ccc(CCNc2nnc(Sc3nnnn3-c3ccccc3)s2)cc1OC", "cytotoxicity": "68.8% (active)"}, {"smiles": "N#CCCn1c(-c2nonc2NC(=O)c2ccccc2Cl)nc2ccccc21", "cytotoxicity": "41.9%"}, {"smiles": "CCn1cc(C(=O)N=c2sc3ccccc3n2C)c(=O)c2ccc(C)nc21", "cytotoxicity": "-2%"}, {"smiles": "Cc1ccccc1-c1noc(-c2ccc(O)cc2)n1", "cytotoxicity": "29.6%"}, {"smiles": "COc1ccccc1NC(=O)Cc1noc(CSc2cc(C)c3ccccc3n2)n1", "cytotoxicity": "-4.4%"}, {"smiles": "O=C(NC1CCCC1)C1C2C=CC3(CN(Cc4cccs4)C(=O)C13)O2", "note": "(stereo not drawn)", "cytotoxicity": "3.8%"}, {"smiles": "CC(C)N=c1cc2n(-c3ccc(Cl)cc3)c3ccccc3nc-2cc1Nc1ccc(Cl)cc1", "cytotoxicity": "68.8% (active)"}]}]}
